In PubChem BioAssay (Tox21):
Unmarked numbers belong to inactive results. Calls follow the shape of the dose curve; as a rule, active = well fitted activation curve with a large enough effect in the repeat runs; inconclusive = weak or mixed curves; inactive = flat fitted curve, though single readings scatter.

test: A CellTox Green Cytotoxicity Assay to monitor cytotoxicity in HepG2 cells - 0 hour (AID 1224882); conditions: CellTox Green fluorescence; series mostly up to 76.8 µM; cytotoxicity: at the top concentration; also: nearly all actives have a fitted effect of over 35% in size
Excerpt: National Center for Advancing Translational Sciences [NCATS]
NIH Chemical Genomics Center [NCGC]
U.S. Environmental Protection Agency [EPA]
National Institutes of Environmental Health Sciences [NIEHS]
National Toxicology Program [NTP]
Cell-based models are critical for drug discovery. Determining the natural cytotoxic effects resulting from test compounds is an essential research activity. A CellTox Green Cytotoxicity Assay to monitor cytotoxicity in real time of continues cell culture during 40 hours of the compound treatment was used to screen Tox21 10K library compounds in HepG2 cells. CellTox Green Cytotoxicity Assay is a nonlytic, homogeneous, biofluorescent method to measure cytotoxicity in cell culture after experimental manipulation. The assay system uses a proprietary asymmetric cyanine dye that is excluded from viable cells but preferentially stains the dead cell's DNA. […] Viable cells produce no appreciable increases in fluorescence. Therefore, the fluorescence signal produced by the binding interaction with dead cell DNA is proportional to cytotoxicity.
The mixture of HepG2 cell suspension and reagents were dispensed at 600cells/6 ul/well in 1536-well tissue culture treated black solid bottom plates using a Multidrop dispenser. After the assay plates were incubated at a 37 C/5% CO2 incubator for 5 hours, 23 nL of compounds dissolved in DMSO, positive and negative controls was transferred to the assay plate by a pintool work station. The plates were incubated at 37 C for 40 hours. The fluorescence intensity were measured at 0h, 8h, 16h, 24h, 32h and 40h time points using ViewLux plate reader during compound treatment.
% is scaled to controls: 0 for no effect and ±100 for the full control effect.

Row | Compound | cytotoxicity
1 | CCCCC(=O)O[C@]1(C(=O)CO)[C@@H](C)C[C@H]2[C@@H]3CCC4=CC(=O)C=C[C@]4(C)[C@@]3(F)[C@@H](O)C[C@@]21C | 2.52%
2 | CCCCCCCCCCOS(=O)(=O)O | -3.46%
3 | CN1CCN(c2c(F)cc3c(=O)c(C(=O)O)cn4c3c2OCN4C)CC1 | -9.31% [at 15.8 µM]
4 | CCCCCCCCCCCC[N+](C)(C)CC(=O)[O-] | 2.53%
5 | OCCSc1ccccc1 | 12.6%
6 | CNC(=O)N(c1ccccc1)c1ccccc1 | 1.17%
7 | O=C(CCC1CCN(Cc2ccccc2)CC1)c1ccc2c(c1)NCCCC2 | 0.753% [at 35.3 µM]
8 | CC(=O)OCC(=O)[C@@]12OC(C)(C)O[C@@H]1C[C@H]1[C@@H]3C[C@H](F)C4=CC(=O)C=C[C@]4(C)[C@@]3(F)[C@@H](O)C[C@@]12C | -2.41% [at 35.3 µM]
9 | CC(=O)[C@H]1CC[C@H]2[C@@H]3C=CC4=CC(=O)CC[C@@]4(C)[C@@H]3CC[C@]12C | -2.14% [at 35.3 µM]
10 | Brc1cc(-c2ccc(Br)c(Br)c2Br)cc(Br)c1Br | -0.353% [at 35.3 µM]
11 | Cc1cc(C(=C2C=CC(=Nc3ccc(S(=O)(=O)O)cc3S(=O)(=O)O)C=C2)c2ccc(Nc3ccc(S(=O)(=O)O)cc3)cc2)ccc1N | -9.91% [at 35.3 µM]
12 | O=c1[nH]c2ccc(S(=O)CCN3CCC(Cc4ccc(F)cc4)CC3)cc2o1 (stereo not given) | -1.7%
13 | CC1(C)C2=CCCC(C)(C)[C@]23CC[C@H]1C3 | -6.81%
14 | O=C(N/N=C/c1ccc([N+](=O)[O-])o1)c1ccc(O)cc1 | -16.6% [at 35.3 µM]
15 | O=C(O)c1snc(Cl)c1Cl | 3.27%
16 | Cc1cc(S(=O)(=O)O)ccc1N=Nc1c(O)ccc2ccccc12 | -26.8%
17 | CCCC(=O)O[C@]1(C(=O)COC(=O)CC)CC[C@H]2[C@@H]3CCC4=CC(=O)CC[C@]4(C)[C@H]3[C@@H](O)C[C@@]21C | -8.79% [at 15.8 µM]
18 | CO/N=C1\CN(c2nc3c(cc2F)c(=O)c(C(=O)O)cn3C2CC2)CC1CN (stereo not given) | 0.968% [at 35.3 µM]
19 | ON(Cc1ccccc1)Cc1ccccc1 | 0.0453%
20 | CCC(C(=O)OCCN(CC)CC)c1ccccc1 (stereo not given) | -9.44% [at 35.3 µM]

Row | Compound | cytotoxicity
21 | CCC(C)(O)CCC=C(C)C (stereo not given) | -7.09%
22 | O=C(C(=O)c1ccccc1)c1ccccc1 | -1.14%
23 | CCOC(=N)CC(=O)OCC | -3.91%
24 | COc1ccc(C(=O)c2cccc(O)c2)c(OC)c1 | -4.15%
25 | O=C(O)c1ccc(CO)o1 | -1.51%
26 | CC(C)(C)C(=O)C(Oc1ccc(Cl)cc1)n1ccnc1 (stereo not given) | -10.2% [at 35.3 µM]
27 | C=CCNc1nc(NCC=C)nc(N2CCN(C(c3ccc(F)cc3)c3ccc(F)cc3)CC2)n1 | -5.73% [at 35.3 µM]
28 | C=CC(=C)CCCC(C)(C)OC(C)=O | -2.28%
29 | O=C(OCCOCCO)c1ccccc1Nc1cccc(C(F)(F)F)c1 | 1.35% [at 35.3 µM]
30 | CC(=O)Oc1ccc2c(c1)CC[C@@H]1[C@@H]2CC[C@]2(C)[C@@H](O)CC[C@@H]12 | -0.479% [at 35.3 µM]
31 | C=C(C)C(=O)OCCOC(=O)CC(C)=O | -2.77%
32 | O=S1OCCO1 | -2.26%
33 | Cc1cnc(C)c(C)n1 | 12%
34 | OC(CCCN1CCCCC1)(c1ccccc1)c1ccccc1 | 1.87% [at 35.3 µM]
35 | Cc1ccccc1N1C(=O)c2cc(S(N)(=O)=O)c(Cl)cc2NC1C (stereo not given) | -5.43% [at 35.3 µM]
36 | CCCCN(CCCC)CCCOC(=O)c1ccc(N)cc1 | -10.8% [at 35.3 µM]
37 | CCc1c2c(nc3ccc(OC(=O)N4CCC(N5CCCCC5)CC4)cc13)-c1cc3c(c(=O)n1C2)COC(=O)[C@]3(O)CC | 0.828% [at 35.3 µM]
38 | O=C(/C=C/c1ccccc1)OCCCc1ccccc1 | -10.2%
39 | Oc1ccc(Nc2ccccc2)cc1 | -3.23%
40 | Cc1c(C(=O)NN2CCCCC2)nn(-c2ccc(Cl)cc2Cl)c1-c1ccc(Cl)cc1 | 3.22% [at 35.3 µM]
